Test results as given in the supplement of paper PMC6897291.

Experiments:
U-2932 [1] = assay: growth inhibition by drug alone (1 - RLU/untreated control) (fraction); higher = stronger inhibition; settings: 177Lu-lilotomab satetraxetan 0 ug/ml
Procedure, shortened: (§1)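 A radiolabelled anti-CD37 antibody conjugate (~600 MBq/mg) was applied for 18 h at 0.5 µg/ml to RIVA and 1 µg/ml to U-2932 cells, with untreated cells run alongside. All cells were washed and seeded at 3,000 cells/well onto library-printed plates at 10/100 nM (RIVA) or 10/1,000 nM (U-2932). Growth inhibition was based on RealTime-Glo luminescence compared with untreated no-drug wells. Daily reads began on day 3 after 1 h at 37°C, with each value being 1 − RLU/mean of the 48 such wells on that plate.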

U-2932 [2] = assay: growth inhibition by drug plus 177Lu-lilotomab satetraxetan (1 - RLU/untreated control) (fraction); higher = stronger inhibition; settings: 177Lu-lilotomab satetraxetan 1 ug/ml
Procedure, shortened: as §1

RIVA [3] = assay: as above; settings: 177Lu-lilotomab satetraxetan 0.5 ug/ml
Procedure, shortened: as §1

RIVA [4] = assay: growth inhibition by drug alone (1 - RLU/untreated control) (fraction); higher = stronger inhibition; settings: 177Lu-lilotomab satetraxetan 0 ug/ml
Procedure, shortened: as §1

Compound	growth inhibition by drug alone (U-2932 [1]; 10 nM, time (day): 3)	growth inhibition by drug alone (U-2932 [1]; 10 nM, time (day): 4)	growth inhibition by drug alone (U-2932 [1]; 10 nM, time (day): 5)	growth inhibition by drug alone (U-2932 [1]; 10 nM, time (day): 6)	growth inhibition by drug alone (U-2932 [1]; 1000 nM, time (day): 3)	growth inhibition by drug alone (U-2932 [1]; 1000 nM, time (day): 4)	growth inhibition by drug alone (U-2932 [1]; 1000 nM, time (day): 5)	growth inhibition by drug alone (U-2932 [1]; 1000 nM, time (day): 6)	growth inhibition by drug plus 177Lu-lilotomab satetraxetan (U-2932 [2]; 10 nM, time (day): 3)	growth inhibition by drug plus 177Lu-lilotomab satetraxetan (U-2932 [2]; 10 nM, time (day): 4)	growth inhibition by drug plus 177Lu-lilotomab satetraxetan (U-2932 [2]; 10 nM, time (day): 5)	growth inhibition by drug plus 177Lu-lilotomab satetraxetan (U-2932 [2]; 10 nM, time (day): 6)	growth inhibition by drug plus 177Lu-lilotomab satetraxetan (U-2932 [2]; 1000 nM, time (day): 3)	growth inhibition by drug plus 177Lu-lilotomab satetraxetan (U-2932 [2]; 1000 nM, time (day): 4)	growth inhibition by drug plus 177Lu-lilotomab satetraxetan (U-2932 [2]; 1000 nM, time (day): 5)	growth inhibition by drug plus 177Lu-lilotomab satetraxetan (U-2932 [2]; 1000 nM, time (day): 6)	growth inhibition by drug plus 177Lu-lilotomab satetraxetan (RIVA [3]; 10 nM, time (day): 3)	growth inhibition by drug plus 177Lu-lilotomab satetraxetan (RIVA [3]; 10 nM, time (day): 4)	growth inhibition by drug plus 177Lu-lilotomab satetraxetan (RIVA [3]; 10 nM, time (day): 5)	growth inhibition by drug plus 177Lu-lilotomab satetraxetan (RIVA [3]; 10 nM, time (day): 6)	growth inhibition by drug plus 177Lu-lilotomab satetraxetan (RIVA [3]; 100 nM, time (day): 3)	growth inhibition by drug plus 177Lu-lilotomab satetraxetan (RIVA [3]; 100 nM, time (day): 4)	growth inhibition by drug plus 177Lu-lilotomab satetraxetan (RIVA [3]; 100 nM, time (day): 5)	growth inhibition by drug plus 177Lu-lilotomab satetraxetan (RIVA [3]; 100 nM, time (day): 6)	growth inhibition by drug alone (RIVA [4]; 10 nM, time (day): 3)	growth inhibition by drug alone (RIVA [4]; 10 nM, time (day): 4)	growth inhibition by drug alone (RIVA [4]; 10 nM, time (day): 5)	growth inhibition by drug alone (RIVA [4]; 10 nM, time (day): 6)	growth inhibition by drug alone (RIVA [4]; 100 nM, time (day): 3)	growth inhibition by drug alone (RIVA [4]; 100 nM, time (day): 4)	growth inhibition by drug alone (RIVA [4]; 100 nM, time (day): 5)	growth inhibition by drug alone (RIVA [4]; 100 nM, time (day): 6)
CCOc1cc(C(=O)Nc2ccc(Cl)c(-c3nc4ccccc4[nH]3)c2)cc(OCC)c1OCC	-0.0835	0.00922	-0.0921	-0.101	0.0527	0.106	0.057	0.0205	-0.0124	0.0291	0.0337	0.147	0.147	0.267	0.28	0.362	0.452	0.548	0.564	0.568	0.625	0.648	0.668	0.654								
C[C@@H](N)[C@H]1CC[C@H](C(=O)Nc2ccncc2)CC1	-0.00242	-0.0313	-0.0598	-0.119	-0.0269	-0.0273	-0.115	-0.0522	-0.0365	0.0334	0.0633	0.082	-0.014	0.0434	0.0766	0.194	0.59	0.588	0.605	0.619	0.339	0.452	0.463	0.469								
C[C@@H](Oc1cc(-c2cnn(C3CCNCC3)c2)cnc1N)c1c(Cl)ccc(F)c1Cl	0.0921	0.0793	0.115	-0.0753	0.154	0.193	0.301	0.419	0.0291	0.0614	0.116	0.192	0.115	0.223	0.397	0.566	0.466	0.573	0.592	0.61	0.405	0.523	0.532	0.543								
Cc1cccc(-c2[nH]c(C(C)(C)C)nc2-c2ccc3nccnc3c2)n1	0.121	0.0591	-0.0391	-0.0718	0.0282	0.0616	0.0184	-0.0529	0.0382	0.108	0.172	0.201	0.0486	0.0781	0.126	0.19	0.595	0.633	0.644	0.65	0.316	0.428	0.434	0.447	-0.0404	-0.00935	-0.0953	-0.422	-0.418	-0.28	-0.32	-0.559
Cc1ccc(C(=O)Nc2ccc(CN3CCN(C)CC3)c(C(F)(F)F)c2)cc1C#Cc1cnc2cccnn12	-0.0855	-0.101	-0.212	-0.304	0.619	0.711	0.699	0.718	-0.1	-0.0253	0.0155	0.0448	0.74	0.819	0.844	0.883	0.39	0.475	0.499	0.509	0.689	0.752	0.77	0.788								
COc1cc2ncnc(Nc3ccc(F)c(Cl)c3)c2cc1NC(=O)/C=C/CN1CCCCC1	-0.101	-0.0931	-0.078	0.0128	-0.222	-0.156	-0.164	-0.0283	-0.0733	-0.0275	0.0218	0.0574	-0.26	-0.16	-0.0838	0.0995	0.446	0.525	0.55	0.538	0.262	0.366	0.387	0.392								
NC(=O)c1ccc2nc(-c3ccc(Oc4ccc(Cl)cc4)cc3)[nH]c2c1	0.00125	0.0235	0.00264	-0.0848	-0.16	-0.101	-0.0954	-0.129	0.0152	0.0513	0.0592	0.129	-0.283	-0.107	-0.0258	0.0425	0.4	0.51	0.52	0.516	0.455	0.517	0.523	0.501								
CN(C)Cc1ccc(-c2nc3cccc4c3n2CCNC4=O)cc1	0.121	0.0696	-0.0285	-0.000931	0.038	0.056	-0.00883	-0.203	0.00803	0.0491	0.0539	0.0786	0.0336	0.127	0.116	0.183	0.564	0.632	0.638	0.652	0.585	0.642	0.654	0.657								
O=c1cc(-c2cccc3c2Sc2ccccc2S3)oc(N2CCOCC2)c1	-0.0795	-0.0657	-0.0216	0.0484	-0.0815	-0.0342	-0.0721	-0.125	-0.0246	-0.00365	0.0233	0.166	-0.108	-0.0389	-0.0219	0.0537	0.36	0.504	0.522	0.526	0.335	0.399	0.405	0.382	-0.212	-0.223	-0.243	-0.318	-0.0838	-0.0652	-0.119	-0.19
CC(C)C(=O)Nc1ccc([N+](=O)[O-])c(C(F)(F)F)c1 [Flutamide (Eulexin)]	0.147	0.0928	0.0103	-0.0414	0.15	0.123	0.105	0.0519	0.105	0.202	0.26	0.327	0.175	0.211	0.291	0.385	0.611	0.616	0.649	0.663	0.534	0.562	0.599	0.626								
O=C(Nc1cccnc1)N1CCC(Cc2cccc(Oc3ccc(C(F)(F)F)cn3)c2)CC1	0.144	0.101	-0.0107	-0.0195	0.779	0.796	0.833	0.872	0.152	0.18	0.262	0.319	0.299	0.291	0.395	0.544	0.71	0.692	0.714	0.718	0.554	0.566	0.583	0.595	0.473	0.369	0.37	0.34	-0.00381	0.0224	0.0325	-0.0255
CS(=O)(=O)N1CCN(Cc2cc3nc(-c4cccc5[nH]ncc45)nc(N4CCOCC4)c3s2)CC1	-0.0712	-0.0515	-0.0456	0.0469	0.69	0.786	0.802	0.82	-0.0212	-0.0112	0.0169	0.184	0.81	0.875	0.897	0.913	0.351	0.467	0.488	0.493	0.532	0.5	0.486	0.45								
COc1cc2nc(N3CCCN(C)CC3)nc(NC3CCN(Cc4ccccc4)CC3)c2cc1OC	0.128	0.0539	-0.00458	-0.0956	0.00727	0.0766	0.0688	0.0239	0.0951	0.135	0.169	0.207	0.133	0.247	0.267	0.319	0.498	0.588	0.618	0.631	0.469	0.552	0.569	0.565								
Cc1nnc(C(C)C)n1C1C[C@H]2CC[C@@H](C1)N2CC[C@H](NC(=O)C1CCC(F)(F)CC1)c1ccccc1 (stereo in doubt) [Maraviroc]	0.125	0.118	0.0854	-0.0157	0.0827	0.0764	-0.0104	-0.122	0.128	0.146	0.143	0.239	0.0251	0.112	0.105	0.201	0.542	0.609	0.618	0.645	0.545	0.593	0.587	0.584								
C#Cc1cccc(Nc2ncnc3cc(OC)c(OCCCCCCC(=O)NO)cc23)c1	-0.0221	-0.0137	-0.0216	0.0129	0.966	0.973	0.975	0.978	-0.132	-0.086	-0.0994	-0.0508	0.971	0.977	0.981	0.984	0.365	0.467	0.495	0.496	0.935	0.924	0.926	0.923								
CCCCc1nc2cc(/C=C/C(=O)NO)ccc2n1CCN(CC)CC [SB939 (Pracinostat)]	0.0917	0.0424	-0.0359	-0.128	0.935	0.941	0.959	0.973	0.0531	0.113	0.137	0.186	0.95	0.96	0.973	0.982	0.656	0.663	0.693	0.699	0.817	0.85	0.868	0.876	0.107	0.0736	0.0778	0.0437	0.513	0.435	0.418	0.353
CCCS(=O)(=O)Nc1ccc(F)c(C(=O)c2c[nH]c3ncc(-c4ccc(Cl)cc4)cc23)c1F [Vemurafenib (PLX4032)]	0.026	-4.15e-06	-0.0629	-0.147	-0.152	-0.0928	-0.16	-0.291	-0.0121	0.00305	0.0511	0.0873	-0.143	-0.047	-0.0561	0.06	0.42	0.546	0.561	0.576	0.432	0.531	0.539	0.524								
CC(C)C[C@H](NC(=O)CNC(=O)c1cc(Cl)ccc1Cl)B(O)O	-0.0591	-0.0376	0.0132	0.111	0.983	0.984	0.984	0.985	-0.0412	-0.00704	0.027	0.197	0.984	0.985	0.985	0.987	0.38	0.491	0.522	0.525	0.656	0.686	0.668	0.59								
O=C(CCCCCCC(=O)Nc1ccccc1)NO [Vorinostat (SAHA)]	-0.0182	-0.0297	-0.0883	-0.201	0.818	0.762	0.691	0.615	-0.0269	0.0202	0.0234	0.0225	0.849	0.817	0.786	0.742	0.465	0.518	0.537	0.553	0.523	0.578	0.586	0.591								
COc1ccc(-c2ccc3c(N4CCOC[C@@H]4C)nc(N4CCOC[C@@H]4C)nc3n2)cc1CO	0.165	0.142	0.0822	0.157	0.896	0.892	0.897	0.909	0.124	0.14	0.163	0.253	0.899	0.893	0.902	0.923	0.495	0.529	0.545	0.545	0.749	0.763	0.762	0.744								
